The campaign covered roughly 6,200 compounds. About 2,900 (47%) were called active. Rule as the data show it: active = inhibition above about 50%; inactive = the rest. The set was probably picked from earlier hits. The list shows a part of the results.
Experiment: Mycobacterium tuberculosis growth inhibition, primary screen (AID 1259343)
Details: inhibition: at 10 µM, stronger effect = higher value; outcome: 10 uM

Row | Compound | inhibition
1 | CC1(Oc2ccccc2-c2ccno2)CCN(Cc2ccc(-c3ccccc3)o2)C1 (stereo not given) | 25.5% (inactive)
2 | Cc1nc([N+](=O)[O-])cn1CCC(=O)NOCc1ccccc1 | -5.24% (inactive)
3 | CC(C)(C)c1nnc(NC(=O)c2cc(C(F)(F)F)cc(C(F)(F)F)c2)s1 | 96% (active)
4 | Cc1nc(NCc2ccco2)c2c3c(sc2n1)CCCC3 | 59.1% (active)
5 | COC(=O)c1ccc(NC(=O)N2CCCC(C(=O)c3sccc3C)C2)cc1 (stereo not given) | -5.44% (inactive)
6 | COc1ccc(NC(=S)Nc2ccc3cn[nH]c3c2)cc1 | 68.9% (active)
7 | S=C(NN=Cc1cccs1)NC1CCCCC1 | 87.5% (active)
8 | CC1=C(C)C(=O)C(CCCCC#CCCCC#CCO)=C(C)C1=O | 84.5% (active)
9 | CC(C)c1cc(=O)[nH]c(-n2nc(-c3cccs3)cc2NC(=O)CCc2ccccc2)n1 | 19.2% (inactive)
10 | CCc1cc(=O)[nH]c(-n2nc(C)cc2NC(=O)c2cc(Cl)ccc2OC)n1 | 102% (active)
11 | C(=NOCc1ccc(CON=Cc2ccccc2)cc1)c1ccccc1 | 16.2% (inactive)
12 | O=C(O)C1Nc2ccc(Br)cc2C2C=CCC12 (stereo not given) | 84.2% (active)
13 | COc1ccccc1Cn1c(C)c(C(=O)NCc2ccccc2C(F)(F)F)sc1=O | 15.1% (inactive)
14 | CCCCc1ccc(N2C3=[N+](CCCS3)CC2(O)c2ccc(C)cc2)cc1 (stereo not given) | 79.3% (active)
15 | N#Cc1ccc(NCc2cc(Br)ccc2F)cc1 | 88.5% (active)
16 | O=[N+]([O-])c1cnc(Nc2cccc(Cl)c2)c([N+](=O)[O-])c1 | 97.7% (active)
17 | CC(C)CN(CCC(=O)O)c1nc(-c2ccccc2Cl)nc2ccccc12 | 37.1% (inactive)
18 | Cc1ncc(CN2CCCC(C(=O)Nc3cccc(-c4ccc(F)cc4)c3)C2)s1 (stereo not given) | 61.6% (active)
19 | Cc1c(C(=O)N2CCC(C(N)=O)CC2)nnn1-c1nc(-c2ccccc2)cs1 | 20.4% (inactive)
20 | COc1ccc(C(=O)C=Cc2ccccc2Br)c(OC)c1 | 23.5% (inactive)
21 | COC(=O)c1ccc(-c2noc(CN3CCC(C(O)c4cccs4)CC3)n2)cc1 (stereo not given) | 16.3% (inactive)
22 | CC(C)(C)c1ccc(C(=O)N2CCC2(C)C(=O)Nc2cccc3c2CCCC3)cc1 (stereo not given) | 0.45% (inactive)
23 | CCCCN1CCC(COC(=O)c2cc(Cl)c(N)c3c2OCCO3)CC1 | 98.9% (active)
24 | Cc1ccc(-c2nc(N3CCN(CCO)CC3)ncc2-c2ccccc2C)cc1 | -0.32% (inactive)
25 | OC(CN1CCCCCC1)CN1c2ccccc2Sc2ccccc21 (stereo not given) | 40.6% (inactive)

Row | Compound | inhibition
26 | Cc1c2c(nc3cc4c(cc13)OCO4)CCc1ccccc1-2 | 76.4% (active)
27 | S=c1[nH]cc(-c2ccc(Cl)cc2)o1 | -9.85% (inactive)
28 | Cc1nc(-c2ccc(Cl)cc2)nc(N2CCNCC2)c1C | 79.2% (active)
29 | Cc1cccc(OCCCn2c(=O)oc3ccccc32)c1 | -23.7% (inactive)
30 | CC(C)C(=O)N1CCC1(C)C(=O)Nc1ccc(-n2cccc2)cc1 (stereo not given) | 92.6% (active)
31 | O=C(Nc1ccc(SCc2cccnc2)cc1)C1=COCCO1 | 61% (active)
32 | O=C1CC(c2ccc3c(c2)OCCO3)Oc2ccc(Br)cc21 (stereo not given) | inactive
33 | O=C(O)Cc1ccc([N+](=O)[O-])cc1Sc1ccc(Cl)cc1 | 54.2% (active)
34 | O=C(CSc1ncnc2c1nnn2Cc1ccccc1F)OCc1ccccc1 | -8.15% (inactive)
35 | COc1ccc(CNS(=O)(=O)c2ccc3c(c2)CCCC3)cc1 | -18% (inactive)
36 | S=C(NC1Cc2ccccc2C1)N1CCCC1 | 14.2% (inactive)
37 | CCCn1cc(CNC(=O)c2ccc(Cl)cn2)cn1 | -32.2% (inactive)
38 | CN[C@@H]1C[C@@H](c2ccc(Cl)c(Cl)c2)c2ccccc21 | 48% (inactive)
39 | O=C1NC(=Nc2ccccc2Cl)S/C1=C\c1ccsc1 | 59.3% (active)
40 | CCOC(=O)c1nn(-c2ccc(C)cc2)c(=O)cc1N1CCN(c2ccccc2OC)CC1 | 38.5% (inactive)
41 | COc1ccc(NCc2nn(CC(=O)c3ccc(Br)cc3)c3[n+]2CCCCC3)cc1 | 17.7% (inactive)
42 | CN(CC(O)c1ccccc1F)C(c1ccccc1)c1ccccc1 (stereo not given) | -46% (inactive)
43 | CSc1nsc(SC)c1NC(=O)OC1CCCCC1 | 11.5% (inactive)
44 | CN(Cc1cccc(O)c1)c1nccc(CCC(F)(F)F)n1 | 54.8% (active)
45 | CC(c1nnc(-c2ccccc2)o1)N(C)CC12CC3CC(CC(C3)C1)C2 (stereo not given) | -23% (inactive)
46 | CS(=O)(=O)Nc1ccc([N+](=O)[O-])cc1Oc1ccccc1 | 24.9% (inactive)
47 | Cc1c2ccccc2[nH]c2c1oc1cc(=O)ccc12 | 97.4% (active)
48 | COc1ccc(NC(=O)c2ccc(=O)n(C)c2)cc1Br | 2.47% (inactive)
49 | CN(C)c1ccccc1NC(=O)c1ccccc1OC(F)F | 23.1% (inactive)
50 | CC(C)=CCCC(C)[C@@H]1CC[C@]2(C)C3=C(CC[C@@]12C)C1(C)CC[C@H](O)C(C)(C)C1CC3 (stereo not given in full) | 49.1% (inactive)

From PubChem BioAssay AID1259343 (VanderVen Lab, College of Veterinary Medicine, Cornell …, 2017)
